# Results reported in paper PMC7862700, “An all-to-all approach to the identification of sequence-specific readers for epigenetic DNA modifications on cytosine”.
# Legend:
# Test in all cases: DAPPL (digital affinity profiling via proximity ligation, sequencing); 10 mM Tris-HCl pH 7.5, 50 mM NaCl, 1 mM DTT, 4% glycerol, room temperature, 30 min; GST-TFs on glutathione beads, 16-mer random dsDNA library, 0.1% formaldehyde crosslink after washing; high values mean tight binding
# Conditions in all cases: protein: recombinant; tags: N-terminal GST; dsDNA, one strand shown
# FLI1 = biological target: T1, FLI1 (Homo sapiens, UniProt Q01543 1-452)
# T1 sequence: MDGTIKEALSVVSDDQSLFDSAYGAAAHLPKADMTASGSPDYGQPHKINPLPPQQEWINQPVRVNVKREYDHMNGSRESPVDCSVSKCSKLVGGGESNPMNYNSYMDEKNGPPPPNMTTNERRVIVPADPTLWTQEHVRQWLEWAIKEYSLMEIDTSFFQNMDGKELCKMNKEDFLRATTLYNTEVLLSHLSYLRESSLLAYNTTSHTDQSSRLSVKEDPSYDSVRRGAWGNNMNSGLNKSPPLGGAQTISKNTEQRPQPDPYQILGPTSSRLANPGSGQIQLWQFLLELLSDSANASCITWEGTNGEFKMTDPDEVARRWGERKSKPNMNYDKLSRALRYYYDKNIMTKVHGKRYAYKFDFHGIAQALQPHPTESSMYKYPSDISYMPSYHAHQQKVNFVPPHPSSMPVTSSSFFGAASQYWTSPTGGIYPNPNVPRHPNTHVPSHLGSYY
# Outline: (§1)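 The binding signal reported is, for every hexamer, its read frequency for a factor over its read frequency for the tag-only sample. Reads came from pools of yeast-expressed, GST-fused human transcription factors on glutathione beads, barcoded with DNA and mixed with that sample, which were incubated with 200 nmole of a random double-stranded 16-mer DNA library in Tris/NaCl/DTT/glycerol buffer at room temperature for 30 min. After washing, the pools were crosslinked with 0.1% formaldehyde, proximity-ligated with BsaI/T4 ligase for 1 h at 37 °C, PCR-amplified and sequenced on an Illumina NextSeq500.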
# ELK1 = biological target: T2, ELK1 (Homo sapiens, UniProt P19419 1-428)
# T2 sequence: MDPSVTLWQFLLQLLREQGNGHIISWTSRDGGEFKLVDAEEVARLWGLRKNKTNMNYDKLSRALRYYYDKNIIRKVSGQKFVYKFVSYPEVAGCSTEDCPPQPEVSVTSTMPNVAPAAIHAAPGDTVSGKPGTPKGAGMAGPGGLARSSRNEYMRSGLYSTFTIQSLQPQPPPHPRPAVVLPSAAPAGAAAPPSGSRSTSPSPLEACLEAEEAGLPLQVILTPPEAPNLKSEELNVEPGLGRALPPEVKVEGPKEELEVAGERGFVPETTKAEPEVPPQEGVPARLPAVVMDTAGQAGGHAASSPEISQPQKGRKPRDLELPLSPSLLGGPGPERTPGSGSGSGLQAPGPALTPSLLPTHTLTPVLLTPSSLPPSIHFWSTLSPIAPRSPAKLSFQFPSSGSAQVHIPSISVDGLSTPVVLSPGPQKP
# Outline: as §1
# GABPA = biological target: T3, GABPA (Homo sapiens, UniProt Q06546 1-454)
# T3 sequence: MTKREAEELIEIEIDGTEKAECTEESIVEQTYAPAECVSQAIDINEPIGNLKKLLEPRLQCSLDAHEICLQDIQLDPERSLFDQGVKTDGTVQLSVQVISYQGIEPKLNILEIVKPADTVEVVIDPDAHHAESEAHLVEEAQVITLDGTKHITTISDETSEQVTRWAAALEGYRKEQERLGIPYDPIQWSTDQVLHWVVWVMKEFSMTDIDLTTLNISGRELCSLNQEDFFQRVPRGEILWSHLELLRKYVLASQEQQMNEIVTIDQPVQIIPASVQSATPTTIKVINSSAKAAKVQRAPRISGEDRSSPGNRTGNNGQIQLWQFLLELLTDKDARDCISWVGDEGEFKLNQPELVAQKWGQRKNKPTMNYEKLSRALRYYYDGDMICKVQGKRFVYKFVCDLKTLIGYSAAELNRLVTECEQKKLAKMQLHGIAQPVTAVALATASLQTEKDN
# Outline: as §1
# ERG = biological target: T4, ERG (Homo sapiens, UniProt P11308 1-479)
# T4 sequence: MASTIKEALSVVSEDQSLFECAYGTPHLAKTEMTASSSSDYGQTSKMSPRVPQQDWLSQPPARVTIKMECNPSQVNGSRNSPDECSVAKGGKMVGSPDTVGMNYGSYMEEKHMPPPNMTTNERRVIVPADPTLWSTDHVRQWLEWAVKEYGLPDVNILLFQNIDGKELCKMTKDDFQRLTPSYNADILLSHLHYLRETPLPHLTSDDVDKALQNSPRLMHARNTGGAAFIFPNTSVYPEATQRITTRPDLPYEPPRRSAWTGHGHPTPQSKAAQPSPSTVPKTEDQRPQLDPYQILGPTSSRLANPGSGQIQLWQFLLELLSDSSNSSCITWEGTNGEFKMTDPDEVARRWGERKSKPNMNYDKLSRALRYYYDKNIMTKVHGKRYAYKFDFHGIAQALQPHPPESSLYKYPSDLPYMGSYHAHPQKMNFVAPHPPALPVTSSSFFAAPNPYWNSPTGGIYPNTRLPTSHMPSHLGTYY
# Outline: as §1
# ELF1 = ELF1 (Homo sapiens, UniProt P32519 1-619)
# Outline: as §1
# EHF = biological target: T5, EHF (Homo sapiens, UniProt Q9NZC4 1-300)
# T5 sequence: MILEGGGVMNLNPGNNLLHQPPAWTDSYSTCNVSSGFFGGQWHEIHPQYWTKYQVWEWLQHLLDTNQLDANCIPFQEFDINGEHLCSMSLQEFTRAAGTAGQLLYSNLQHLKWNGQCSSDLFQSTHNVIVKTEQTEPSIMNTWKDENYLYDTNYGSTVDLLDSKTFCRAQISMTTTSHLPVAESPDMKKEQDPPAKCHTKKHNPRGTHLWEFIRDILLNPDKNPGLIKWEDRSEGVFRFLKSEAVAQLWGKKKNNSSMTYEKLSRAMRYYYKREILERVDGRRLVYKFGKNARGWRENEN
# Outline: as §1
# SPIB = SPIB (Homo sapiens, UniProt Q01892 1-262)
# Outline: as §1
# ELK3 = biological target: T6, ELK3 (Homo sapiens, UniProt P41970 1-407)
# T6 sequence: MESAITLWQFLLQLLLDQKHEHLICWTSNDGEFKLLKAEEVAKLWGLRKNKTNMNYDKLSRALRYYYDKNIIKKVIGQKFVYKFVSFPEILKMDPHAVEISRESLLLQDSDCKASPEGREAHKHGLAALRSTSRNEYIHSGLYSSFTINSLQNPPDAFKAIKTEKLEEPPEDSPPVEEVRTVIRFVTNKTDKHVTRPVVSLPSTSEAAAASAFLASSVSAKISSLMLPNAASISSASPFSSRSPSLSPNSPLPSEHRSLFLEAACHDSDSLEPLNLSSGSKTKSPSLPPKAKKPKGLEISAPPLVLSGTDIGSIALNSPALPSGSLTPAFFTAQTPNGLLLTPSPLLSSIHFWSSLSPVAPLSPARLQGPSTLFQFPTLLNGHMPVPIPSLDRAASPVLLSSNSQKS
# Outline: as §1
# FEV = biological target: T7, FEV (Homo sapiens, UniProt Q99581 1-238)
# T7 sequence: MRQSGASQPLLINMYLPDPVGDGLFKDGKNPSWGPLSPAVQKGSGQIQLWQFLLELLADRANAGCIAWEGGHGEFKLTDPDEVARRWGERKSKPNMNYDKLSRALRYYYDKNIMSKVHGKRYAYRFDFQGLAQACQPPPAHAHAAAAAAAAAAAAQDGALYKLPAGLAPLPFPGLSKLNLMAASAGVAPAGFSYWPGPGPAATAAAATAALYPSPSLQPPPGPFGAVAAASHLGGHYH
# Outline: as §1
# ETV5 = ETV5 (Homo sapiens, UniProt P41161 1-510)
# Outline: as §1
# SPIC = biological target: T8, SPIC (Homo sapiens, UniProt Q8N5J4 1-248)
# T8 sequence: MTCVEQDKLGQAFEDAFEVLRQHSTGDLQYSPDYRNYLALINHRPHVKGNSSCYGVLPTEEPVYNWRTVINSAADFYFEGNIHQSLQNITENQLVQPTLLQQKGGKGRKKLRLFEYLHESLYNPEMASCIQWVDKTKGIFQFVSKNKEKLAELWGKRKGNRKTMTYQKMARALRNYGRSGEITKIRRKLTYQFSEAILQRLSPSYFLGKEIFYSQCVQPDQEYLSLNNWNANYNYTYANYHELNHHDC
# Outline: as §1
# ELF4 = ELF4 (Homo sapiens, UniProt Q99607 1-663)
# Outline: as §1
# ETV1 = ETV1 (Homo sapiens, UniProt P50549 1-477)
# Outline: as §1
# ERF = biological target: T9, ERF (Homo sapiens, UniProt P50548 1-548)
# T9 sequence: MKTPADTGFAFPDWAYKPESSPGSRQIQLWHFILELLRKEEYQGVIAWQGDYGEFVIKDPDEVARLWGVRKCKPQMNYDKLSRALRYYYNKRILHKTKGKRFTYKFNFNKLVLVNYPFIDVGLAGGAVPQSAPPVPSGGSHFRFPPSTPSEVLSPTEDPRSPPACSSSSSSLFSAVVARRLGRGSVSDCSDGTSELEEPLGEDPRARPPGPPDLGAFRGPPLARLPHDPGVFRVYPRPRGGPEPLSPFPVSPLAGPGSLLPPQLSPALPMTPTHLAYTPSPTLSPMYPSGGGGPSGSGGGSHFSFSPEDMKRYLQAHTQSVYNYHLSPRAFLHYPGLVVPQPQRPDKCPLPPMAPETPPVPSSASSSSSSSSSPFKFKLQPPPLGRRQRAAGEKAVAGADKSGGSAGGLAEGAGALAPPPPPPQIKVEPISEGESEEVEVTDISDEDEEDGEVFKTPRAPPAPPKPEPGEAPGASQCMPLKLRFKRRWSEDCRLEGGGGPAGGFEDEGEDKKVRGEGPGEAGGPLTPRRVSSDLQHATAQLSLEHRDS
# Outline: as §1
# ETV3L = biological target: T10, ETV3L (Homo sapiens, UniProt Q6ZN32 1-361)
# T10 sequence: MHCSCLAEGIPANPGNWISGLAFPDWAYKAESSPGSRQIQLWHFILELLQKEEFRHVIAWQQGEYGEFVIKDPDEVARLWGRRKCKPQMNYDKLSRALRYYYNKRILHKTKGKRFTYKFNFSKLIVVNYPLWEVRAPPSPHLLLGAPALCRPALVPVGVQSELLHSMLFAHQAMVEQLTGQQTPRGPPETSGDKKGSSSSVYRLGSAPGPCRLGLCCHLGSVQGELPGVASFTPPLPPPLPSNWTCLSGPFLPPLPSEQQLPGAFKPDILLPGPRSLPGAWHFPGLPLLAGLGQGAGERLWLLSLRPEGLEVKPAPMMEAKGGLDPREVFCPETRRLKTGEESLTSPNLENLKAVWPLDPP
# Outline: as §1
# ETS2 = biological target: T11, ETS2 (Homo sapiens, UniProt P15036 1-469)
# T11 sequence: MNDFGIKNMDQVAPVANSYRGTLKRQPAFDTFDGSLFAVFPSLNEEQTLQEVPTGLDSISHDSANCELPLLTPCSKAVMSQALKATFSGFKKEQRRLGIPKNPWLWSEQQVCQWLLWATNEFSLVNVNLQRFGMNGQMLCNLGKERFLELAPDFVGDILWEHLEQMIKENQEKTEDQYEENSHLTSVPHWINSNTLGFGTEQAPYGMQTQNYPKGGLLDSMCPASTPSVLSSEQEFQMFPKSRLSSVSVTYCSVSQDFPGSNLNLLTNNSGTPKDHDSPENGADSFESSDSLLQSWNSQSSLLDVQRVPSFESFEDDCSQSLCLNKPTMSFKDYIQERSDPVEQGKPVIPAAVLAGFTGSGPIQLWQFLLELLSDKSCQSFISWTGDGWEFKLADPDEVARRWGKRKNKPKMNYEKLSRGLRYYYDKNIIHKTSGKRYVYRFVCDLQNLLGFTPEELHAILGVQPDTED
# Outline: as §1
# SPDEF = biological target: T12, SPDEF (Homo sapiens, UniProt O95238 1-335)
# T12 sequence: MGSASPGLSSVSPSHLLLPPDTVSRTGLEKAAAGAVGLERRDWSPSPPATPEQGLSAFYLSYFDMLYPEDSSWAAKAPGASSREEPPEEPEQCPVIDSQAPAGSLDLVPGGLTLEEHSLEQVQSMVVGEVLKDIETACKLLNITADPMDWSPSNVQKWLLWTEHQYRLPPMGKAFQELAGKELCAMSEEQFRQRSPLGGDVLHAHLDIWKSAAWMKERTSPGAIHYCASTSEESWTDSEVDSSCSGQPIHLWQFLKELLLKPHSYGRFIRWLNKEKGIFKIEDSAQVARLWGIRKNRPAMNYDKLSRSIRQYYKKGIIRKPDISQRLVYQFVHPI
# Outline: as §1
# ETV3 = biological target: T13, ETV3 (Homo sapiens, UniProt P41162-2 1-143)
# T13 sequence: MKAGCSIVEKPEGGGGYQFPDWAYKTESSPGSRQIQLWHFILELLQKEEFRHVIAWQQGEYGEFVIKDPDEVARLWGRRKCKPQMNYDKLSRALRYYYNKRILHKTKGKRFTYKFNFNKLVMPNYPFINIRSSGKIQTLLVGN
# Outline: as §1
# ETV6 = ETV6 (Homo sapiens, UniProt P41212 1-452)
# Outline: as §1
# Chain of ETV5 (P41161 whole entry): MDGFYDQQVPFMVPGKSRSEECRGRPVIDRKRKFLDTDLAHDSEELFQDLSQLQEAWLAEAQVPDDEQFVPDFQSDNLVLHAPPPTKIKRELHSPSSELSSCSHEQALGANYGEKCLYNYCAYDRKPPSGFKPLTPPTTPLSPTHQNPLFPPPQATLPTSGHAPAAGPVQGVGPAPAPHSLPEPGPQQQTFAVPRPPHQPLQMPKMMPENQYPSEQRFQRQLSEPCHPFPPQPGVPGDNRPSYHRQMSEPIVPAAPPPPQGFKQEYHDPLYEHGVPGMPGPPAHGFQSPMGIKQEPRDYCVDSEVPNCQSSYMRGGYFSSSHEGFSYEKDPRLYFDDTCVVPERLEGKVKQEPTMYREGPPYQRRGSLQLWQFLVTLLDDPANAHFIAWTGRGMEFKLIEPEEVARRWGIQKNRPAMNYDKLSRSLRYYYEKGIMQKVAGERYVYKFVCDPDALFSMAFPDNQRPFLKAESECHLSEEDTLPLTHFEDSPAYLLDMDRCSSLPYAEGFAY
# Chain of ELF4 (Q99607 whole entry): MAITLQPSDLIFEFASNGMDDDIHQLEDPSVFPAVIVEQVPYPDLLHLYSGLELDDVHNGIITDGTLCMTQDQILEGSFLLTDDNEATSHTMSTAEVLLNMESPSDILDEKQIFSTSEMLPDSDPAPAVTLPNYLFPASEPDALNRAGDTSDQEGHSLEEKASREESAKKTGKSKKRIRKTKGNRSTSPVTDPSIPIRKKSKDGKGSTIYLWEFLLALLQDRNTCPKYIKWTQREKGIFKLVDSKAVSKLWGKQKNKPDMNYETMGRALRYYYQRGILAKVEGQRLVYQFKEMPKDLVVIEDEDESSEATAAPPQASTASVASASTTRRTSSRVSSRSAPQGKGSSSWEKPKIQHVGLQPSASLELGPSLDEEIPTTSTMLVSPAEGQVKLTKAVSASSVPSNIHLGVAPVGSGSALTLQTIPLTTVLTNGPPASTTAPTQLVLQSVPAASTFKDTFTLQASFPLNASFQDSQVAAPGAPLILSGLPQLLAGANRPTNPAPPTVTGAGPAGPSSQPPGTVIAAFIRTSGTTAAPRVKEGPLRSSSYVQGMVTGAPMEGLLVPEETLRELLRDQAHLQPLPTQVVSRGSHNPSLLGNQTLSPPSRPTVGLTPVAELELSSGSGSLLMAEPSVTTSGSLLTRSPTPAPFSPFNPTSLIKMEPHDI
# Chain of ETV6 (P41212 whole entry): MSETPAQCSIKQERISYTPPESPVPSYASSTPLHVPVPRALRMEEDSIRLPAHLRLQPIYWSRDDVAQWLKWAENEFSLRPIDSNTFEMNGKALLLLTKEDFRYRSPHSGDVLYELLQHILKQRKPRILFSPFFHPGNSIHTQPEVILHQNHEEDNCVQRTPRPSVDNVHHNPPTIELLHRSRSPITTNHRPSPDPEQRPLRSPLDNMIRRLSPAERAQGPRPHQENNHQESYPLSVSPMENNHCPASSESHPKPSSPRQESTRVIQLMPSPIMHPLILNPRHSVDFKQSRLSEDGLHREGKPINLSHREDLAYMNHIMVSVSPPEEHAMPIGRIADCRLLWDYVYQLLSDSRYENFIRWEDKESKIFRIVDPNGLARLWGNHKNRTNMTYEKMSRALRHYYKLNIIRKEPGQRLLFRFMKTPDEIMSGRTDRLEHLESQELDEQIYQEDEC
# Chain of ETV1 (P50549 whole entry): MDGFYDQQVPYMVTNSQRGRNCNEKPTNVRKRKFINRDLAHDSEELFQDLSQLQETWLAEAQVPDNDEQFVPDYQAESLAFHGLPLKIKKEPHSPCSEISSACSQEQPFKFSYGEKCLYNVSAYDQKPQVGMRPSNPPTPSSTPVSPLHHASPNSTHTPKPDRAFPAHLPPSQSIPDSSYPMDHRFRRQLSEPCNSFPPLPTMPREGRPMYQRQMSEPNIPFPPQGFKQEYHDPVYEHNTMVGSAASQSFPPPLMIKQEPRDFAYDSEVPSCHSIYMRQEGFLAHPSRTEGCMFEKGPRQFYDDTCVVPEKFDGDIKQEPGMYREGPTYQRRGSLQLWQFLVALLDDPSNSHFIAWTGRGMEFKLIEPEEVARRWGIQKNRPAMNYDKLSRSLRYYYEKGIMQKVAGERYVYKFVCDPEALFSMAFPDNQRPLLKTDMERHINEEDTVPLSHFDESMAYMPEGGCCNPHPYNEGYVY
# Chain of ELF1 (P32519 whole entry): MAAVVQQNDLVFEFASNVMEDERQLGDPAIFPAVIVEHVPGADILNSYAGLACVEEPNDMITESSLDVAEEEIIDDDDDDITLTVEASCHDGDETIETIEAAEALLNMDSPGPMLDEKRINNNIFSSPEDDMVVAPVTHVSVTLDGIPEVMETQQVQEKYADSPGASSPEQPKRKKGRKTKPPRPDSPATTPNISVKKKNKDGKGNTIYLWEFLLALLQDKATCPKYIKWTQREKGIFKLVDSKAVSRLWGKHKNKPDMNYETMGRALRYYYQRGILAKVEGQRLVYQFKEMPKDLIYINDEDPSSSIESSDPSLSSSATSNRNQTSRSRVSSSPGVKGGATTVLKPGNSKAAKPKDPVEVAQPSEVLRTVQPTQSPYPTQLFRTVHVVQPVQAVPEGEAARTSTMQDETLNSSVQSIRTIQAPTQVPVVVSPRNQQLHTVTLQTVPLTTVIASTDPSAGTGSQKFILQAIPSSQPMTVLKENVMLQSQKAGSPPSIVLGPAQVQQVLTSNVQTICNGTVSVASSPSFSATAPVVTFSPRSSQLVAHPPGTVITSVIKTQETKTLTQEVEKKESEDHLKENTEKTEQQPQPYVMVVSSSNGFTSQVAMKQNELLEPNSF
# Chain of SPIB (Q01892 whole entry): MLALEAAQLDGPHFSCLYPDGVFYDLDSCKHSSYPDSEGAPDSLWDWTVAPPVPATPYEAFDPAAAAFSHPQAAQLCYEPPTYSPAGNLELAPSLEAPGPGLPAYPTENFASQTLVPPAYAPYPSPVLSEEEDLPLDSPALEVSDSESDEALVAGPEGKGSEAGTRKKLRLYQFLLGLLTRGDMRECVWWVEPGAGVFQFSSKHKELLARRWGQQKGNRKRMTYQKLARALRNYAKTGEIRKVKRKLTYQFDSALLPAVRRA
sequence,measurement,setting,value
CCACAC,binding signal,FLI1,"1.07 fold enrichment (6-mer frequency, TF over GST control)"
same,binding signal,ELK1,"1.07 fold enrichment (6-mer frequency, TF over GST control)"
same,binding signal,GABPA,"1.1 fold enrichment (6-mer frequency, TF over GST control)"
same,binding signal,ERG,"1.07 fold enrichment (6-mer frequency, TF over GST control)"
same,binding signal,ELF1,"1.12 fold enrichment (6-mer frequency, TF over GST control)"
same,binding signal,EHF,"1.12 fold enrichment (6-mer frequency, TF over GST control)"
same,binding signal,SPIB,"1.04 fold enrichment (6-mer frequency, TF over GST control)"
same,binding signal,ELK3,"1.11 fold enrichment (6-mer frequency, TF over GST control)"
same,binding signal,FEV,"1.11 fold enrichment (6-mer frequency, TF over GST control)"
same,binding signal,ETV5,"1.11 fold enrichment (6-mer frequency, TF over GST control)"
same,binding signal,SPIC,"1.18 fold enrichment (6-mer frequency, TF over GST control)"
same,binding signal,ELF4,"1.1 fold enrichment (6-mer frequency, TF over GST control)"
same,binding signal,ETV1,"1.1 fold enrichment (6-mer frequency, TF over GST control)"
same,binding signal,ERF,"1.08 fold enrichment (6-mer frequency, TF over GST control)"
same,binding signal,ETV3L,"1.11 fold enrichment (6-mer frequency, TF over GST control)"
same,binding signal,ETS2,"1.03 fold enrichment (6-mer frequency, TF over GST control)"
same,binding signal,SPDEF,"1.13 fold enrichment (6-mer frequency, TF over GST control)"
same,binding signal,ETV3,"1 fold enrichment (6-mer frequency, TF over GST control)"
same,binding signal,ETV6,"1.02 fold enrichment (6-mer frequency, TF over GST control)"
